About 1,100 (5%) of roughly 22,000 compounds were called active. The sample as a whole holds a higher share of actives than the screen did. Unmarked numbers belong to inactive results. No stated cut-off is given here; in the data, active means activity score above about 55%; inconclusive means no clear call, values can overlap the other calls; inactive means below that.
Assay: T. cruzi growth inside host cells – cell-based, plate reader, single point, set 2, primary screen (AID 651903);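 further: parasites and compound incubated about four days before reading; 0% = median of neutral control wells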
Settings: intracellular Trypanosoma cruzi in host cells, at 5.01 µM, hits give high values

First: COc1ccc(NC(=O)Nc2ccc3c(c2)CC(=O)N([C@@H](C)CO)C[C@H](C)[C@@H](CN(C)CC2CCCCC2)O3)cc1
Second: C[C@H]1CN([C@@H](C)CO)C(=O)Cc2cc(NC(=O)Nc3cccc4ccccc34)ccc2O[C@H]1CN(C)CC1CC1
The activity score (inhibition) of the first is higher: -4.28% for the first, -24.3% for the second.

Compared with `C[C@H]1CN([C@@H](C)CO)C(=O)c2cc(NC(=O)Nc3ccc4c(c3)OCO4)ccc2O[C@@H]1CN(C)CC1CCCCC1`, `C[C@H](CO)N1C[C@H](C)[C@@H](CN(C)Cc2ccccc2)Oc2ccc(NC(=O)Nc3ccc4c(c3)OCO4)cc2C1=O` is lower in activity score (inhibition): 8.83% for the first, -2% for the second.

Compared with `C[C@@H]1CN([C@@H](C)CO)C(=O)Cc2cc(NC(=O)C3CCCCC3)ccc2O[C@@H]1CN(C)CC1CCCCC1`, `C[C@@H]1CN([C@H](C)CO)C(=O)Cc2cc(NC(=O)CCC(F)(F)F)ccc2O[C@@H]1CN(C)CC1CCCCC1` is lower in activity score (inhibition): -4.58% for the first, -9.63% for the second.

Going from `C[C@H](CO)N1C[C@H](C)[C@H](CN(C)C(=O)Nc2ccc3c(c2)OCO3)Oc2ccc(NS(=O)(=O)c3ccc(Cl)cc3)cc2CC1=O` to `Cc1ccc(S(=O)(=O)Nc2ccc3c(c2)CC(=O)N([C@@H](C)CO)C[C@H](C)[C@H](CN(C)Cc2ccccc2)O3)cc1`, the activity score (inhibition) rises from -5.11% to 12.2%.

Compared with `C[C@H](CO)N1C[C@H](C)[C@@H](CN(C)Cc2ccccc2C(F)(F)F)OCc2cn(nn2)CCCC1=O`, `C[C@@H]1CN([C@@H](C)CO)C(=O)CCCn2cc(nn2)CO[C@@H]1CN(C)C(=O)c1ccncc1` is higher in activity score (inhibition): -23.6% for the first, -21.4% for the second.

First: Cc1noc(C)c1NC(=O)Nc1ccc2c(c1)C(=O)N([C@H](C)CO)C[C@H](C)[C@@H](CN(C)C(=O)Nc1ccccc1)O2
Second: C[C@@H]1CN([C@H](C)CO)C(=O)c2cc(NC(=O)Nc3ccccc3)ccc2O[C@H]1CN(C)Cc1ccc(Cl)c(Cl)c1
The activity score (inhibition) of the first is higher: -16.8% for the first, -34% for the second.

First: C[C@@H]1CN([C@@H](C)CO)C(=O)Cc2cc(NC(=O)C3CC3)ccc2O[C@@H]1CN(C)S(C)(=O)=O
Second: Cc1ccc(S(=O)(=O)N(C)C[C@@H]2Oc3ccc(NC(=O)Cn4cnnn4)cc3CC(=O)N([C@H](C)CO)C[C@H]2C)cc1
The activity score (inhibition) of the first is lower: -20.7% for the first, 9.72% for the second.

Going from `C[C@@H]1CN([C@@H](C)CO)C(=O)c2cc(NC(=O)Nc3ccc4c(c3)OCO4)ccc2O[C@@H]1CN(C)Cc1ccc(Oc2ccccc2)cc1` to `C[C@H]1CN([C@@H](C)CO)C(=O)c2cccc(NC(=O)Nc3ccccc3)c2O[C@H]1CN(C)Cc1ccc(Oc2ccccc2)cc1`, the activity score (inhibition) falls from 17.5% to 13.5%.

First: C[C@@H]1CN([C@@H](C)CO)C(=O)c2cc(NC(=O)c3ccncc3)ccc2O[C@@H]1CN(C)Cc1ccncc1
Second: C[C@@H]1CN([C@@H](C)CO)C(=O)c2cc(NC(=O)c3ccncc3)ccc2O[C@H]1CN(C)Cc1ccc(C(=O)O)cc1
The activity score (inhibition) of the first is lower: -7.68% for the first, -2.84% for the second.

Going from `C[C@@H]1CN([C@@H](C)CO)C(=O)Cc2cc(NC(=O)C3CCCCC3)ccc2O[C@@H]1CN(C)Cc1ccc(-c2ccccc2)cc1` to `C[C@H]1CN([C@@H](C)CO)C(=O)Cc2cc(NC(=O)Cc3cn(C)c4ccccc34)ccc2O[C@H]1CN(C)Cc1ccccc1`, the activity score (inhibition) falls from 43.3% to 11.1%.

First: C[C@@H]1CN([C@@H](C)CO)C(=O)c2cccc(NS(=O)(=O)c3ccc(F)cc3)c2O[C@@H]1CN(C)Cc1ccc(C(=O)O)cc1
Second: Cc1ccc(S(=O)(=O)Nc2ccc3c(c2)C(=O)N([C@@H](C)CO)C[C@@H](C)[C@@H](CN(C)Cc2ccc(C(=O)Nc4ccccc4N)cc2)O3)cc1
The activity score (inhibition) of the first is lower: -4.66% for the first, 23.3% for the second.

Going from `C[C@@H]1CN([C@@H](C)CO)C(=O)c2cccc(NC(=O)Nc3cccc4ccccc34)c2O[C@H]1CN(C)S(=O)(=O)c1ccccc1` to `CC(C)NC(=O)Nc1cccc2c1O[C@H](CN(C)S(=O)(=O)c1ccccc1)[C@@H](C)CN([C@@H](C)CO)C2=O`, the activity score (inhibition) rises from -9.51% to 0.345%.

Compared with `C[C@@H]1CN([C@H](C)CO)C(=O)c2cccc(NC(=O)CCCCCC(=O)Nc3ccccc3N)c2O[C@@H]1CN(C)C(=O)Nc1ccccc1`, `C[C@H]1CN([C@@H](C)CO)C(=O)c2cccc(NC(=O)CCCCCC(=O)Nc3ccccc3N)c2O[C@H]1CN(C)C(=O)Nc1ccccc1` is lower in activity score (inhibition): 16.9% for the first, -8.85% for the second.

Compared with `C[C@H]1CN([C@@H](C)CO)C(=O)c2cccc(NC(=O)CCCCCC(=O)Nc3ccccc3N)c2O[C@@H]1CN(C)S(=O)(=O)c1cn(C)cn1`, `C[C@H](CO)N1C[C@H](C)[C@@H](CN(C)C(=O)Nc2ccccc2)Oc2c(NC(=O)CCCCCC(=O)Nc3ccccc3N)cccc2C1=O` is higher in activity score (inhibition): -40.6% for the first, -11.7% for the second.

First: CC(C)NC(=O)Nc1cccc2c1O[C@@H](CN(C)S(=O)(=O)c1ccc(F)cc1)[C@@H](C)CN([C@H](C)CO)C2=O
Second: CC(C)NC(=O)Nc1cccc2c1O[C@H](CN(C)Cc1ccc3c(c1)OCO3)[C@H](C)CN([C@H](C)CO)C2=O
The activity score (inhibition) of the first is lower: -25.4% for the first, -10.8% for the second.

Going from `COc1ccc(S(=O)(=O)Nc2ccc3c(c2)C(=O)N([C@@H](C)CO)C[C@@H](C)[C@@H](CN(C)S(C)(=O)=O)O3)cc1` to `COc1ccc(S(=O)(=O)N(C)C[C@H]2Oc3ccc(NS(=O)(=O)c4c(C)noc4C)cc3CC(=O)N([C@@H](C)CO)C[C@H]2C)cc1`, the activity score (inhibition) rises from -8.35% to -2.67%.

Going from `C[C@H](CO)N1C[C@H](C)[C@@H](CN(C)S(=O)(=O)c2ccccc2)Oc2c(NS(=O)(=O)c3cn(C)cn3)cccc2C1=O` to `C[C@@H]1CN([C@H](C)CO)C(=O)c2cc(NS(=O)(=O)c3cn(C)cn3)ccc2O[C@@H]1CN(C)Cc1ccc(C(=O)Nc2ccccc2N)cc1`, the activity score (inhibition) rises from -8.44% to 3.44%.

Compared with `COc1ccc(NC(=O)Nc2ccc3c(c2)C(=O)N([C@@H](C)CO)C[C@H](C)[C@@H](CN(C)S(=O)(=O)c2ccc(Cl)cc2)O3)cc1`, `C[C@@H]1CCCCO[C@@H](CN(C)S(=O)(=O)c2cccs2)[C@@H](C)CN([C@H](C)CO)C(=O)c2cc(NC(=O)Nc3ccc(F)cc3)ccc2O1` is higher in activity score (inhibition): 16.5% for the first, 21.5% for the second.

Going from `COc1ccc(CN(C)C[C@@H]2Oc3c(NC(=O)C4CC4)cccc3C(=O)N([C@@H](C)CO)C[C@H]2C)cc1` to `C[C@H](CO)N1C[C@H](C)[C@H](CN(C)Cc2ccc(C(=O)Nc3ccccc3N)cc2)Oc2ccc(NS(C)(=O)=O)cc2C1=O`, the activity score (inhibition) rises from -27.5% to 16%.

Going from `C[C@@H]1CN([C@@H](C)CO)C(=O)c2cc(NS(=O)(=O)c3ccccc3)ccc2O[C@@H]1CN(C)Cc1ccc(C(=O)Nc2ccccc2N)cc1` to `COc1ccc(S(=O)(=O)Nc2ccc3c(c2)CC(=O)N([C@@H](C)CO)C[C@@H](C)[C@@H](CN(C)Cc2ccc(C(=O)Nc4ccccc4N)cc2)O3)cc1`, the activity score (inhibition) rises from 34.8% to 54%.

Compared with `O=C(NO)c1cccc(C(=O)N/N=C/c2cccnc2Cl)c1`, `C[C@H](CO)N1C[C@H](C)[C@H](CN(C)C(=O)Nc2ccc(F)cc2)Oc2ccc(NC(=O)Cc3cn(C)c4ccccc34)cc2CC1=O` is lower in activity score (inhibition): 1.22% for the first, -2.27% for the second.

First: C[C@@H]1CN([C@H](C)CO)C(=O)Cc2cc(NC(=O)Cc3cn(C)c4ccccc34)ccc2O[C@@H]1CN(C)S(=O)(=O)c1ccccc1
Second: C[C@H](CO)N1C[C@H](C)[C@H](CN(C)Cc2ccncc2)Oc2ccc(NC(=O)Cc3cn(C)c4ccccc34)cc2CC1=O
The activity score (inhibition) of the first is higher: 47.8% for the first, 4.58% for the second.

For `C[C@@H]1CN([C@@H](C)CO)C(=O)Cc2cc(NC(=O)Nc3cccc4ccccc34)ccc2O[C@@H]1CN(C)CC1CCCCC1`, the activity score (inhibition) was 59.9% (active).
In the case of `C[C@@H]1CN([C@@H](C)CO)C(=O)Cc2cc(NC(=O)Nc3ccc4c(c3)OCO4)ccc2O[C@@H]1CN(C)CC1CCCCC1`, the activity score (inhibition) is reported as 78.2% (active).
In the case of `C[C@@H]1CN([C@H](C)CO)C(=O)c2cc(NC(=O)c3ccncc3)ccc2O[C@H]1CN(C)Cc1ccc(Oc2ccccc2)cc1`, the activity score (inhibition) is reported as 85.4% (active).
For `C[C@H]1CN([C@@H](C)CO)C(=O)c2cc(NC(=O)Nc3ccc4c(c3)OCO4)ccc2O[C@@H]1CN(C)Cc1ccc(Oc2ccccc2)cc1`, the activity score (inhibition) was 70.1% (active).
For `C[C@H](CO)N1C[C@H](C)[C@@H](CN(C)Cc2ccccc2)Oc2c(NC(=O)CCCCCC(=O)Nc3ccccc3N)cccc2C1=O`, the activity score (inhibition) was 75.8% (active).
For `C[C@H](CO)N1C[C@H](C)[C@H](CN(C)Cc2ccc(Oc3ccccc3)cc2)Oc2c(NC(=O)CCCCCC(=O)Nc3ccccc3N)cccc2C1=O`, the activity score (inhibition) was 65.5% (active).
In the case of `C[C@H](CO)N1C[C@H](C)[C@H](CN(C)S(=O)(=O)c2ccccc2)Oc2c(NC(=O)CCCCCC(=O)Nc3ccccc3N)cccc2C1=O`, the activity score (inhibition) is reported as 58.6% (active).
In the case of `Cc1noc(C)c1S(=O)(=O)Nc1ccc2c(c1)C(=O)N([C@@H](C)CO)C[C@H](C)[C@H](CN(C)Cc1ccc(C(=O)Nc3ccccc3N)cc1)O2`, the activity score (inhibition) is reported as 74% (active).
In the case of `Cc1ccc(S(=O)(=O)Nc2ccc3c(c2)CC(=O)N([C@@H](C)CO)C[C@H](C)[C@H](CN(C)Cc2ccc(C(=O)Nc4ccccc4N)cc2)O3)cc1`, the activity score (inhibition) is reported as 66.2% (active).
For `C[C@H]1CN([C@@H](C)CO)C(=O)Cc2cc(NS(=O)(=O)c3ccccc3)ccc2O[C@H]1CN(C)Cc1ccc(C(=O)Nc2ccccc2N)cc1`, the activity score (inhibition) was 69.5% (active).
In the case of `C[C@H]1CN([C@@H](C)CO)C(=O)Cc2cc(NC(=O)Cc3cn(C)c4ccccc34)ccc2O[C@@H]1CN(C)Cc1ccc(C(F)(F)F)cc1`, the activity score (inhibition) is reported as 65.6% (active).
For `C[C@H]1CN([C@@H](C)CO)C(=O)Cc2cc(NC(=O)Cc3cn(C)c4ccccc34)ccc2O[C@@H]1CN(C)Cc1ccccc1`, the activity score (inhibition) was 57.4% (active).
